Compounds with a hit are over-represented: about 2.2% of the library has one in this group of screens.
aSyn yeast inh: qHTS of alpha-syn Inhibitors | 370,000 tested, 0.14% active | AID 652106, 2013 | Yeast expressing alpha-synuclein, growth rescue, BacTiter-Glo, 24 h | Potency, µM (doses to about 46.1 µM), for the others: at the highest dose growth rescue (activation), usual class: activators; also: % of control where 0% means no effect; nearly all actives have a fitted effect of over 65% in size
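Screening used galactose-induced yeast with toxic alpha-synuclein levels, exposed to compound for 24 hr at 30 deg C. Cell growth, read with BacTiter-Glo luminescence, gave the measured signal.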
Abeta yeast res: qHTS for compounds that reverse cellular toxicity of Amyloid beta (A-beta) peptide in yeast: Primary Screen | Potency, µM (titrated, usually from 46.1 µM), usual class: activators | 410,000 tested, 0.063% active | AID 1347071, 2019 | yeast expressing A-beta42, growth rescue, OD600, 48 h; response scale: 0% DMSO, 100% iron-clioquinol control; also: nearly all actives have a fitted effect of over 55% in size
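Yeast growth medium received pinned compounds, then yeast cells expressing toxic A-beta were added; plates incubated at 30 C for 48 hr. Growth read as absorbance at 600 nm, normalized to DMSO and equimolar FeCl3 plus clioquinol controls.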
FUS suppressor: qHTS for Suppressors of FUS Proteinopathy: Primary screen using FUS-linked yeast assay | 390,000 tested, 0.24% active | Potency, µM (series often up to 76.6 µM), most hits filed as activators | S. cerevisiae FUS-expressing, growth rescue, OD600, 24 h | AID 1347120, 2019;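 also: plate controls were DMSO vehicle for no effect and reference control for full effect; nearly all actives have a fitted effect of over 55% in size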
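Yeast FUS proteinopathy model; galactose-induced FUS (2%), starting OD 0.005. Cpds in dilution series, 24hr, 30C, 99% humidity. Abs 600 nm growth. Pos ctrl CP55940 (top 92uM final); neg ctrl DMSO.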
Mito fusion yeast: qHTS Assay for Small Molecule Inhibitors of Mitochondrial Division or Activators of Mitochondrial Fusion; Potency, µM (highest dose often 46.1 µM), for the others: at the top dose growth rescue (activation), hits mostly activators; S. cerevisiae fusion-defective mutant growth rescue, CellTiterGlo 48 h; 320,000 tested, 0.23% active; AID 485298, 2010; also: % of control where 0% means no effect; nearly all actives have a fitted effect of over 45% in size
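Read-out: ATP-based luminescence (CellTiterGlo, 10 min ambient) reporting growth of fusion-defective ts yeast after 48 hours at 37C on glycerol/ethanol YPEG medium in the presence of compound.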
TDP-43 yeast inh: qHTS of TDP-43 Inhibitors | AID 652104, 2013 | Potency, µM (titrated, usually from 46.1 µM), for the others: at the highest dose growth rescue (activation), actives largely listed as activators | TDP-43 expressing yeast growth rescue, BacTiter-Glo, 24 h | 410,000 tested, 1.8% active; also: % of control where 0% means no effect; nearly all actives have a fitted effect of over 50% in size
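Readout is BacTiter-Glo luminescence of cell growth, so inhibitors register as activators. TDP-43-expressing yeast at OD600=0.02 in galactose medium, after raffinose pregrowth to mid-log, were incubated with compound for 24 hr at 30 deg C.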
* = called active by the depositor; i = inactive; u = inconclusive; x = no result shown; ! = not active in a repeat. Calls follow the shape of the dose curve; as a rule, active = well fitted curve in the direction sought with a large enough effect; inconclusive = small, poorly fitted or top-dose-only effect, or another doubt; inactive = no such curve, though single readings can be large; an effect the other way counts as inactive or inconclusive. Potency is read from the fitted curve at half-maximal effect.

SMILES	aSyn yeast inh	Abeta yeast res	FUS suppressor	Mito fusion yeast	TDP-43 yeast inh
O=C(/C=C/c1ccccc1Cl)c1ccc[nH]1	3%	i	x	14µM*	14%
Cn1ccsc1=NC(=O)c1ccc(Cl)cc1	-6%	i	i	5%	11µM*
COc1ccc(NC(=O)NCc2ccncc2)c(OC)c1	x	i	i	4%	-15%
Cc1cc(O)c2c(C)c(CC(=O)N3CCN(C(=O)C4COc5ccccc5O4)CC3)c(=O)oc2c1 (stereo not drawn)	1%	i	28µM*	4%	4%
COc1cccc(-c2nc(NC(C)(C)C)c3ccccc3n2)c1O	-11%	i	i	6%	u
Cc1ccccc1N1CCN(C(=S)c2ccccc2)CC1	-3%	i	x	16%	11µM*
O=C(Nc1nccs1)c1ccc(-c2ccc(F)c(Cl)c2)o1	-10%	i	i	12%	13µM*
CCCCOC(=O)c1ccc(NS(=O)(=O)c2c(C)nc3scc(C)n3c2=O)cc1	x	i	i	x	-15%
Cc1ccc(S(=O)(=O)N2CCN(c3nc(C(N)=O)nc4ccccc34)CC2)cc1	1%	x	x	x	x
COc1ccc(S(=O)(=O)c2c(SC)nn(CC(=O)Nc3ccc(C)c(Cl)c3)c2N)cc1	x	i	u	x	26%
Cc1onc(-c2c(Cl)cccc2Cl)c1C(O)c1ccccc1 (stereo not drawn)	28%	i	i	6%	11µM*
O=C(OC12CCCN(C1)/C(=C/c1ccccc1)C2)C1CCCCC1 (stereo not drawn)	x	x	i	x	x
CCCC(=O)N1CCN(c2nc3c(OC)ccc(Cl)c3s2)CC1	21%	i	i	30%	20µM*
CCn1nc(C(=O)Nc2nc(-c3ccccn3)cs2)c2ccccc2c1=O	-16%	i	i	7%	u
O=C(Nc1ccc(F)c(Cl)c1)C1Cc2c(-c3cccc(F)c3)ccnc2O1 (stereo not drawn)	u	i	i	x	18µM*
Cc1cc(C)n(CC(=O)Nc2cccc(C(F)(F)F)c2)n1	0%	i	i	3%	8%
COc1ccccc1C(=O)Nc1nnc(-c2ccc(F)cc2)o1	-2%	i	i	-4%	1%
Cc1ccccc1N1CCN(C(=O)CCn2nnc3ccccc32)CC1	x	x	i	x	x
O=S1(=O)c2c(cccc2N2CC[C@H](O)C2)OCCCN1C1CC1	x	x	i	x	x
O=C(CSc1nnc(-c2ccccn2)n1-c1ccccc1)c1ccc(Cl)c(Cl)c1	x	x	i	x	x
COc1ccc(Oc2nc(C)nc3c2oc2ccccc23)cc1	10%	i	i	2%	16µM*
Cc1ccc(C)c2[nH]c(=O)c(CN(Cc3ccco3)C(=O)Nc3ccccc3)cc12	3%	i	u	14µM*	15%
CC(C)(C)NC(=O)C(c1cccnc1)N(C(=O)c1cccs1)c1ccc(C(C)(C)C)cc1 (stereo not drawn)	x	x	i	x	x
COCCCN1C(=O)c2[nH]nc(-c3cc(C)cc(C)c3O)c2C1c1ccc(O)c(OC)c1 (stereo not drawn)	1%	i	40µM*	0%	8%
Cc1ccc(-c2nnc(SC(C)C(=O)NCc3ccco3)n2C)cc1 (stereo not drawn)	-4%	x	x	x	x
SMILES	aSyn yeast inh	Abeta yeast res	FUS suppressor	Mito fusion yeast	TDP-43 yeast inh
COC(=O)[C@]12C[C@H](CC(=O)NCc3cccc4ccccc34)C(=O)N(Cc3ccc(Cl)cc3Cl)C1=C[C@H](COCc1ccccc1)O[C@@H]2C	x	x	i	x	x
COc1ccc(NC(=O)Cn2nnc(-c3nc(-c4ccncc4)no3)c2N)cc1OC	x	i	i	x	23%
Clc1cccc(C2=NC(c3cccs3)=Nc3ccc(Br)cc3N2)c1	x	i	i	x	7%
OC[C@@H]1CN(Cc2ccc(F)cc2)C[C@H](n2cnc3c(N4CCN(c5ccccc5)CC4)ncnc32)O1	u	i	u	x	26%
Clc1ccc(-c2nnc(SCc3cccc4ccccc34)n2-c2ccc(Cl)cc2)cc1	x	x	i	x	x
Cc1cccc(-c2noc(-c3ccc(NCC4CCCO4)c([N+](=O)[O-])c3)n2)c1 (stereo not drawn)	x	i	i	x	-3%
Cc1cccc(NC(=O)c2ccc(N3CCCCC3)c([N+](=O)[O-])c2)n1	-13%	i	x	-22%	3.5µM*
Cc1cnc(NC(=O)CSc2nc3ccccc3s2)s1	4%	i	i	5%	14µM*
O=C(O)c1cccnc1SCc1cccc(Cl)c1	9%	i	i	-6%	35µM*!
CCC(=O)Nc1ccc(NCc2ccc(-c3ccccc3)cc2)cc1	0%	i	i	5%	13µM*
CCN(C(=O)c1ccc2c(c1)N(Cc1cccc(Cl)c1)C(=O)c1ccccc1S2=O)c1ccccc1 (stereo not drawn)	x	i	32µM*	x	-19%
Nc1cccc2cccnc12	-6%	x	x	x	x
CCCCCCC(=O)OCC(=O)c1ccc2c(c1)NC(=O)CO2	8%	i	i	0%	16µM*
CCOc1cc2sc(N3CCC(C(=O)Nc4ccc(C(C)C)cc4)CC3)nc2cc1Br	0%	i	i	x	23%
Cc1cccc(C)c1OCC(=O)Nc1cccc(NC(=O)c2ccco2)c1	4%	i	i	u	25µM*
O=c1c(N2CCN(c3ccccc3)CC2)csc2ccc(Cl)cc12	x	i	i	x	u
CC(=O)c1cc(-c2ccc3[nH]ccc3c2)c(=O)n2c1CCC2	x	x	i	x	x
O=C(Nc1cc(Sc2ccccn2)cc([N+](=O)[O-])c1)c1cccc(F)c1	3%	i	x	18µM*	22µM*
O=[N+]([O-])c1nn(-c2cccc(Cl)c2)n(O)c1=NCc1cccnc1	-3%	i	x	9%	11µM*
O=C(NC(=S)Nc1ccc(N2CCOCC2)c(Cl)c1)c1cncc(Br)c1	-8%	i	i	-3%	20µM*
Cc1ccc(CNc2nccn(-c3cc(C)cc(C)c3)c2=O)cc1	x	i	i	x	u
CC(C)(C)SCCNC(=O)CN(c1ccc(F)cc1)S(C)(=O)=O	-6%	i	i	6.3µM*	-13%
CCn1cc(C(=O)N2CCN(c3ccccc3)CC2)c(=O)c2cc(S(=O)(=O)N3CCCC3)ccc21	x	i	i	x	10%
COc1ccc(OCCn2cc(C=O)c3ccccc32)cc1	-8%	i	i	2%	10µM*

Screening data: PubChem, National Center for Advancing Translational Sciences (NCATS)
